# Bioassay records as filed in PubChem BioAssay.
# This excerpt belongs to a sample that is enriched for hits.
# Methyltransferases = Primary Screen for Target Class Profiling of Small Molecule Inhibitors of Methyltransferases; purified enzyme, MTase-Glo SAH luminescence; hits give low values; calls only at 40 µM; 25,000 compounds, 3.9% hits; call rule not given here
#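 Each enzyme was reacted with SAM and its substrate, with compounds tested once at 40 uM; SAH formed was read by MTase-Glo luminescence.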
# Calls only; – = inactive; + = active, no number; ! = not active in a repeat.
SMILES,Methyltransferases
O=C(/C=C/c1ccc(O)cc1)OC[C@@]1(O)C=C[C@@H]2C(C(=O)O)=CO[C@@H](O[C@@H]3O[C@H](CO)[C@@H](O)[C@H](O)[C@H]3O)[C@@H]21,+
CCOC(=O)c1cc2n(n1)CC(C)(C(=O)NCc1ccccc1)N(c1cccc(SC)c1)C2=O (stereo not drawn),–
NCCOc1cc(C(=O)Nc2cc(OCCN)c3ccccc3n2)nc(C(=O)Nc2cc(OCCN)c3ccccc3n2)c1,+
O=C(Nc1ccccc1)c1cc2n(n1)CCN(C(=O)COc1ccccc1)C2,–
Cc1ccc(C(N)=O)cc1Nc1nccc(-c2cn(C(C)C)c3cnccc23)n1,+
CN(C)C[C@@H]1CN(C)C[C@H]1NC(=O)NCc1ccc(OC(F)(F)F)cc1,–
Oc1ccc([C@@H]2Oc3ccc(O)cc3[C@@H]3CCC[C@@H]32)cc1,–
Cc1ccc(N2C(=O)c3ccc(-c4ccco4)n3CC2(C)C(=O)NCc2ccc(Cl)cc2)cc1C (stereo not drawn),–
CC(C)CCn1c(=O)c2ccc(C(=O)NC(C)C)cc2n2c(=O)n(CC(=O)NC(C)(C)C)nc12,–
C[C@@H]1CCC2C(C)(C)[C@H](O)[C@H](O)C[C@]2(C)[C@@]12Cc1c(O)cc3c(c1O2)CN(CCCC(=O)O)C3=O (stereo partly drawn),–
CCOC(=O)c1ccc2c(c1)[C@@H]1C=CC[C@@H]1[C@H](c1ccccc1Br)N2,–
C=CC(C)(O)CC/C=C(\C)C(=O)O[C@@H]1[C@@H](O)[C@H](OC(C)(C=C)CC/C=C(\C)C(=O)O[C@@H]2O[C@H](CO)[C@@H](O)[C@H](O)[C@H]2O)O[C@H](CO)[C@H]1OC(=O)/C(C)=C/CCC(C)(O)C=C (stereo partly drawn),–
CCc1cccc(NC(=O)Cn2nc3n(CC(C)C)c(=O)c4ccc(C(=O)NC(C)CC)cc4n3c2=O)c1 (stereo not drawn),–
CSCC1OC(n2cnc3c(=O)[nH]cnc32)C(O)C1O (stereo not drawn),–
O=C(Cn1c(=O)oc2cc(S(=O)(=O)N3CCCC3)ccc21)N1CCC(Cc2ccccc2)CC1,–
CCCNC(=O)C1CCc2ncc(-c3ccc(OC)cc3)n2C1 (stereo not drawn),–
CN1C(=O)c2cc(C(=O)NCc3ccccc3)nn2CC1(C)C(=O)NCc1ccc(F)cc1 (stereo not drawn),–
COc1ccc(/C=C/C(=O)O[C@@H]2[C@@H](OC(C)=O)[C@@H](OC(C)=O)[C@H](O[C@H]3[C@@H]4C=CO[C@@H](O[C@@H]5O[C@H](CO)[C@@H](O)[C@H](O)[C@H]5O)[C@@H]4[C@@]4(CO)O[C@@H]34)O[C@H]2C)cc1O,+
CC(C)(CN1CCC(Cc2ccc(C(=O)O)cc2)C1)N1CCOCC1 (stereo not drawn),–
COc1cc(/C=C/C(=O)O[C@H]2[C@H](OC(=O)/C=C/c3cc(OC)c(O)c(OC)c3)O[C@H](CO[C@@H]3O[C@H](CO)[C@@H](O)[C@H](O)[C@H]3O)[C@@H](O)[C@@H]2O)ccc1O,+
COc1cccc(CN2C(=O)c3cc4sccc4n3CC2(C)C(=O)NC2CCCCC2C)c1OC (stereo not drawn),–
CC(C)N(C[C@H]1O[C@@H](n2cnc3c(N)ncnc32)[C@H](O)[C@@H]1O)C1CC(CCc2nc3ccc(C(C)(C)C)cc3[nH]2)C1 (stereo partly drawn),+
CCCc1cc2c(-c3ccccc3)cc(=O)oc2cc1OCc1cc(C(=O)OC)oc1C,–
CN1C(=O)c2cc(NC(=O)c3ccccc3Cl)ccc2N2CCN=C12,–
CC(CN1C(=O)c2cc3occc3n2CC1(C)C(=O)NC1CCCC(C)C1C)c1ccccc1 (stereo not drawn),–
SMILES,Methyltransferases
C=C1CCC2C(C)(C(=O)O)CCCC2(C)C1CCC1=CCOC1=O (stereo not drawn),–
COc1ccc2c(c1)CCC1C2CC[C@@]2(C)C1CC[C@@H]2NCCCCCCN1C(=O)CCC1=O (stereo partly drawn),–
O=C(c1ccc(C(F)(F)F)cc1)N1CCC2(CC1)CNc1ccccc1[S+](=O)([O-])N2,–
COc1ccc2c(c1)OCC(C(=O)NCc1noc(-c3ccco3)n1)C2 (stereo not drawn),–
O=C1CN(Cc2ccc(Cl)cc2)S(=O)(=O)c2ccccc2N1Cc1ccc(F)cc1,–
Cc1ccccc1S(=O)(=O)NCCn1c(CCc2ccccc2)nc2ccccc21,–
CCOC(=O)CNC(=O)N1CCn2cccc2C1C(C)C (stereo not drawn),–
Nc1nc(NCCNc2ncc(-n3ccnc3)c(-c3ccc(Cl)cc3Cl)n2)ccc1[N+](=O)[O-],+
COc1cc(/C=C/C(=O)O[C@H]2[C@H](O)[C@@H](CO)O[C@@]2(CO)O[C@H]2O[C@H](CO)[C@@H](O)[C@H](O)[C@H]2O)ccc1O,–
Cc1c(Cl)cccc1NC(=O)N1CCn2cccc2C1C (stereo not drawn),–
Nc1c2c(nc3ccccc13)CCCC2,+
CCc1ccc(NC(=O)Cn2nc3n(Cc4ccccc4)c(=O)c4ccccc4n3c2=O)cc1,–
O=C1CCC=CC1(O)C(=O)OCc1ccccc1O[C@@H]1O[C@H](CO)[C@@H](O)[C@H](O)[C@H]1O (stereo partly drawn),–
COc1cc(/C=C/C(=O)OC[C@H]2O[C@@](CO)(O[C@H]3O[C@H](CO)[C@@H](O)[C@H](O)[C@H]3O)[C@@H](OC(=O)/C=C/c3ccc(O)c(OC)c3)[C@@H]2O)ccc1O,+
Cc1cccc(NC(=O)Cn2nc3n(CCC(C)C)c(=O)c4ccc(C(=O)NC(C)C)cc4n3c2=O)c1,–
COCCOc1cnc2ccn([C@H](C)c3nnc4c(F)cc(-c5cnn(C)c5)cn34)c(=O)c2c1,–
O=C(c1ccc2ncccc2c1)N1CC(n2ccnc2)C1,–
CNC(=O)c1cc(-c2cnc(OC)nc2)cc2c1OCCN2Cc1cccnc1,–
CCOc1ccccc1CN1C(=O)c2cc3ccccc3n2CC1(C)C(=O)NCCCOC(C)C (stereo not drawn),–
CCOCCOC(=O)C(C)Oc1ccc2c(=O)c(-c3ccc(OC)c(OC)c3)c(C(F)(F)F)oc2c1 (stereo not drawn),–
CN1C(=O)c2cc(C(=O)NCCC3=CCCCC3)nn2CC1(C)C(=O)NCc1ccc(F)cc1 (stereo not drawn),–
CCc1cc2c(cc3n2CC(C)(C(=O)NC2CCC(C)CC2)N(Cc2ccc(C)cc2)C3=O)s1 (stereo not drawn),–
CC(C)c1cc(CNc2nc(Nc3cc(C4CC4)[nH]n3)cc(N3CCN(C)CC3)n2)on1,+
COc1ccc(OC)c2c1cc1n2CC(C)(C(=O)NC2CCCC2)N(Cc2ccc(F)cc2)C1=O (stereo not drawn),–
O=C(Nc1cnc(Cl)nc1)c1ccc(F)c(F)c1,–
SMILES,Methyltransferases
CCCN1C(=O)c2c(C(=O)NCc3cccc(Br)c3)ncn2CC1(C)C(=O)NCCC(C)C (stereo not drawn),–
Cc1nc(C)c(C(=O)N2CCC(N3C(=O)C4(CCCC4)C3c3scnc3C)CC2)s1 (stereo not drawn),–
COc1ccccc1C(=O)N1CCN(c2nccc(Nc3ccccc3Cl)n2)CC1,–
Cc1cc2c(cc3n2CC(C)(C(=O)NC2CCCCCC2)N(CCN(CC(C)C)CC(C)C)C3=O)o1 (stereo not drawn),–
COc1cc(/C=C/C(=O)OC[C@H]2O[C@H](O[C@]3(CO)O[C@H](CO)[C@@H](O)[C@@H]3O)[C@H](O)[C@@H](O)[C@@H]2O)cc(OC)c1O,–
NS(=O)(=O)c1ccc(C(=O)NC(Cc2ccncc2)C2CC(O)C2)cc1 (stereo not drawn),–
C[C@@H]1CN(C(=O)c2cccc(N3CCNC3=O)c2)C[C@@]1(O)C1CC1,–
COc1ccc(-c2nnc3n2CCN([S+](=O)([O-])c2c(C)noc2C)C3)cc1,–
COc1ccc(CCNc2ncnc3c2CN(C2CCC2)C(=O)N(C)C3)cc1,–
